Reference: PubChem BioAssay (NCI)
About 83,000 compounds went through this panel and 20% of them were active in at least one assay; those are over-represented in the sample as a whole.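 Each cell line was grown in a 96-well plate and treated with one concentration of compound for 48 hours. Values below 10 were considered active.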 Active and inactive are the calls of the source.

test system: OVCAR-8 ovarian; experiment: NCI-60 one-dose screen, 48 h (100 = growth as untreated, 0 = no growth, -100 = all killed); settings: 10 µM

SMILES | growth
COc1ccc(-c2cc(C(=O)N=Nc3c(O)[nH]c4ccc(Br)cc34)c3ccccc3n2)cc1 | 8.79% (active)
CC(=O)c1ccc(Nc2nc(SCCC(C)C)nc(-c3ccc(F)cc3)c2C#N)cc1 | 8.35% (active)
Clc1cccc(N/N=C/c2c[nH]c3ccccc23)n1 | 41% (inactive)
O=[N+]([O-])c1ccc(-c2nc(-c3ccccc3)c(-c3ccccc3)n2-c2ccc(S(=O)(=O)Nc3ncccn3)cc2)cc1 | 54.5% (inactive)
O=C(CSc1nnc(-c2ccc3nc(-c4ccc(Cl)cc4)[nH]c3c2)o1)Nc1ccc(Cl)cc1 | -17.6% (active)
CCOC(=O)c1c(CSc2ccccc2)n(C)c2cc(CN(C)C)c(O)c(CN(C)C)c12 | 30.4% (inactive)
N#Cc1c(NC(=O)c2cccc(C(F)(F)F)c2)sc2c1CCC(O)=C2 | 41.6% (inactive)
Cc1ccc(-c2nc(Nc3ccc(S(N)(=O)=O)cc3)c3ccccc3n2)cc1 | 63.2% (inactive)
Cc1ccc2nc(COc3ccc(C(=O)NNC(=S)NC(=O)c4ccccc4)cc3)[nH]c2c1 | 42.1% (inactive)
O=C(CNc1nc(-c2ccccc2)cs1)Nc1cccc([N+](=O)[O-])c1 | -11.1% (active)
CC(=O)Nc1ccc(-c2cn(-c3cccc(C(=O)Nc4cccc(OC(F)(F)F)c4)c3)nn2)cn1 | 57.1% (inactive)
OCCCNc1oc(-c2ccccc2)nc1[P+](c1ccccc1)(c1ccccc1)c1ccccc1 | 8.02% (active)
CC(C)Sc1nc(NC2CC2)c(C#N)c(-c2ccccc2)n1 | 30.8% (inactive)
OCCNc1oc(-c2ccccc2)nc1[P+](c1ccccc1)(c1ccccc1)c1ccccc1 | 7.35% (active)
C/C(=C\c1ccc(O)cc1O)c1ccc2ccc(O)cc2[o+]1 | 9.36% (active)
Cc1noc2c(Cc3ccc([N+](=O)[O-])cc3)nn(CC(=O)N/N=C/c3ccc(Cl)cc3)c(=O)c12 | 20.1% (inactive)
CCOC(=O)CNC(=O)CN(Cc1ccccc1)C(=O)[C@@]1(C)CCC[C@]2(C)[C@H]3CC4C(C(C)C)=C[C@]3(CC[C@H]21)[C@@H]1C(=O)CCC(=O)[C@H]41 | 58.3% (inactive)
O=C(CSc1nnc(-c2c[nH]c3ccccc23)n1-c1ccccc1)c1ccc(Cl)cc1 | 24.5% (inactive)
COc1ccc(-c2cc(C(=O)N=Nc3c(O)[nH]c4ccc(F)cc34)c3ccccc3n2)cc1 | 59.1% (inactive)

SMILES | growth
O=C1Nc2ccc(Cl)cc2/C1=C/c1ccc(OCc2ccccn2)cc1 | 45.9% (inactive)
Cc1noc2c(Cc3ccccc3)nn(CC(=O)N/N=C/c3ccc(Cl)cc3)c(=O)c12 | 8% (active)
COc1ccc2[nH]c(=O)c(CSc3cccc(N)c3)cc2c1 | 59.2% (inactive)
COc1ccc(C(=O)/C=C/c2cc(F)cc(C(F)(F)F)c2)cc1S(N)(=O)=O | -44.1% (active)
Nc1cc(-c2cccc(C(=O)NCc3ccc4c(c3)OCO4)c2)ccn1 | 103% (inactive)
Cc1ccc(/C(N)=N/c2sc(-c3ccccc3)nc2-c2ccccc2)cc1 | 91.4% (inactive)
CN(C(=O)c1ccc(C(C)(C)C)cc1)c1sc2c(c1C#N)CCC(=O)C2 | 5.3% (active)
O=C(NO)c1ccc(CNC(=O)[C@H]2Cc3c([nH]c4ccccc34)[C@H](c3ccccc3)N2)cc1 | 24.7% (inactive)
COc1ccc2cc([C@H](C)C(=O)NCc3ccccc3)ccc2c1 | 32.7% (inactive)
Cc1noc2c(Cc3ccccc3)nn(CC(=O)N/N=C/c3ccc(F)cc3)c(=O)c12 | 33.1% (inactive)
COc1cnc2c(c1)C(=O)c1c-2n(CCCNCCO)c(=O)c2cc(OC)c(OC)cc12 | 30.4% (inactive)
CN1CCc2c(sc3ncnc(N/N=C/c4cn(-c5ccccc5)nc4-c4ccc(Cl)cc4)c23)C1 | -26.1% (active)
N#Cc1c(NC(=O)c2ccc(C(F)(F)F)cc2C(F)(F)F)sc2c1CCC(=O)C2 | -16.9% (active)
O=C1N/C(=N\c2nccs2)S/C1=C\c1cccs1 | 31.3% (inactive)
CC(=O)c1ccc(Nc2nc(SC(C)C)nc(-c3ccccc3)c2C#N)cc1 | 5.17% (active)
O=C(CNc1nc(-c2ccccc2)cs1)Nc1ccc([N+](=O)[O-])cc1Cl | 30.4% (inactive)
O=C(NO)c1ccc(Cn2ccc3c(Nc4ccccc4)ncnc32)cc1 | -21.4% (active)
O=C(NO)c1ccc(CN2CCN(c3nc(-c4ccccc4)c4ccccc4n3)CC2)cc1 | 8.54% (active)

test system: OVCAR-5 ovarian; experiment: as above; settings: 10 µM

SMILES | growth
COc1ccc(-c2cc(C(=O)N=Nc3c(O)[nH]c4ccc(Br)cc34)c3ccccc3n2)cc1 | 51.3% (inactive)
CC(=O)c1ccc(Nc2nc(SCCC(C)C)nc(-c3ccc(F)cc3)c2C#N)cc1 | 53.4% (inactive)
Clc1cccc(N/N=C/c2c[nH]c3ccccc23)n1 | 52.2% (inactive)
O=[N+]([O-])c1ccc(-c2nc(-c3ccccc3)c(-c3ccccc3)n2-c2ccc(S(=O)(=O)Nc3ncccn3)cc2)cc1 | 72.8% (inactive)
O=C(CSc1nnc(-c2ccc3nc(-c4ccc(Cl)cc4)[nH]c3c2)o1)Nc1ccc(Cl)cc1 | -10.2% (active)
CCOC(=O)c1c(CSc2ccccc2)n(C)c2cc(CN(C)C)c(O)c(CN(C)C)c12 | 63.4% (inactive)
N#Cc1c(NC(=O)c2cccc(C(F)(F)F)c2)sc2c1CCC(O)=C2 | 119% (inactive)
Cc1ccc(-c2nc(Nc3ccc(S(N)(=O)=O)cc3)c3ccccc3n2)cc1 | 68.9% (inactive)
Cc1ccc2nc(COc3ccc(C(=O)NNC(=S)NC(=O)c4ccccc4)cc3)[nH]c2c1 | 80.2% (inactive)
O=C(CNc1nc(-c2ccccc2)cs1)Nc1cccc([N+](=O)[O-])c1 | -92.8% (active)
CC(=O)Nc1ccc(-c2cn(-c3cccc(C(=O)Nc4cccc(OC(F)(F)F)c4)c3)nn2)cn1 | 108% (inactive)
OCCCNc1oc(-c2ccccc2)nc1[P+](c1ccccc1)(c1ccccc1)c1ccccc1 | 26.2% (inactive)
CC(C)Sc1nc(NC2CC2)c(C#N)c(-c2ccccc2)n1 | 92% (inactive)
OCCNc1oc(-c2ccccc2)nc1[P+](c1ccccc1)(c1ccccc1)c1ccccc1 | 31.2% (inactive)
C/C(=C\c1ccc(O)cc1O)c1ccc2ccc(O)cc2[o+]1 | 192% (inactive)
Cc1noc2c(Cc3ccc([N+](=O)[O-])cc3)nn(CC(=O)N/N=C/c3ccc(Cl)cc3)c(=O)c12 | 73.7% (inactive)
CCOC(=O)CNC(=O)CN(Cc1ccccc1)C(=O)[C@@]1(C)CCC[C@]2(C)[C@H]3CC4C(C(C)C)=C[C@]3(CC[C@H]21)[C@@H]1C(=O)CCC(=O)[C@H]41 | 97.8% (inactive)
O=C(CSc1nnc(-c2c[nH]c3ccccc23)n1-c1ccccc1)c1ccc(Cl)cc1 | 90.7% (inactive)
COc1ccc(-c2cc(C(=O)N=Nc3c(O)[nH]c4ccc(F)cc34)c3ccccc3n2)cc1 | 88.5% (inactive)

SMILES | growth
O=C1Nc2ccc(Cl)cc2/C1=C/c1ccc(OCc2ccccn2)cc1 | 88.2% (inactive)
Cc1noc2c(Cc3ccccc3)nn(CC(=O)N/N=C/c3ccc(Cl)cc3)c(=O)c12 | 66% (inactive)
COc1ccc2[nH]c(=O)c(CSc3cccc(N)c3)cc2c1 | 91.6% (inactive)
COc1ccc(C(=O)/C=C/c2cc(F)cc(C(F)(F)F)c2)cc1S(N)(=O)=O | -59.9% (active)
Nc1cc(-c2cccc(C(=O)NCc3ccc4c(c3)OCO4)c2)ccn1 | 121% (inactive)
Cc1ccc(/C(N)=N/c2sc(-c3ccccc3)nc2-c2ccccc2)cc1 | 84.1% (inactive)
CN(C(=O)c1ccc(C(C)(C)C)cc1)c1sc2c(c1C#N)CCC(=O)C2 | 8.47% (active)
O=C(NO)c1ccc(CNC(=O)[C@H]2Cc3c([nH]c4ccccc34)[C@H](c3ccccc3)N2)cc1 | 15.3% (inactive)
COc1ccc2cc([C@H](C)C(=O)NCc3ccccc3)ccc2c1 | 53.8% (inactive)
Cc1noc2c(Cc3ccccc3)nn(CC(=O)N/N=C/c3ccc(F)cc3)c(=O)c12 | 93.7% (inactive)
COc1cnc2c(c1)C(=O)c1c-2n(CCCNCCO)c(=O)c2cc(OC)c(OC)cc12 | 24% (inactive)
CN1CCc2c(sc3ncnc(N/N=C/c4cn(-c5ccccc5)nc4-c4ccc(Cl)cc4)c23)C1 | 27% (inactive)
N#Cc1c(NC(=O)c2ccc(C(F)(F)F)cc2C(F)(F)F)sc2c1CCC(=O)C2 | -62.3% (active)
O=C1N/C(=N\c2nccs2)S/C1=C\c1cccs1 | 49.1% (inactive)
CC(=O)c1ccc(Nc2nc(SC(C)C)nc(-c3ccccc3)c2C#N)cc1 | 55.8% (inactive)
O=C(CNc1nc(-c2ccccc2)cs1)Nc1ccc([N+](=O)[O-])cc1Cl | 36.4% (inactive)
O=C(NO)c1ccc(Cn2ccc3c(Nc4ccccc4)ncnc32)cc1 | 0.443% (active)
O=C(NO)c1ccc(CN2CCN(c3nc(-c4ccccc4)c4ccccc4n3)CC2)cc1 | 19.3% (inactive)
